Hits are enriched below; roughly 5.7% of the tested compounds scored in any of these assays.
HP1b chromo inh: inhibitors of HP1-beta chromodomain binding to methylated histone tails | Potency, µM (top dose mostly 114 µM), without a hit: top-dose activity change, negative = inhibition, actives largely listed as inhibitors | 0.56% of 390,000 active | P83916 | AlphaScreen HP1-beta / biotin-H3K9me3 peptide binding; also: potency is read from the fitted curve at half-maximal effect; nearly all actives have a fitted effect of over 70% in size
Target sequence (P83916 whole entry, looked up): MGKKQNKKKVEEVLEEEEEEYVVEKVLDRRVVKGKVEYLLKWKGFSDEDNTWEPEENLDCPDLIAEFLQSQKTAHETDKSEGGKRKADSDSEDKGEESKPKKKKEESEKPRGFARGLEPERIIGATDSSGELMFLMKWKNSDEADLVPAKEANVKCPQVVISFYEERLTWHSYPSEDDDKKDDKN
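Compound inhibition of the preformed complex between 50 nM HP1-beta and 50 nM biotinylated H3K9me3 peptide was read by AlphaScreen. Buffer was PBS pH 7.4 with 0.01% Tween-20. Incubations ran 30 min at room temperature, with 10 ug/mL donor/acceptor beads.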
JMJD2E inh: inhibitors of human JMJD2E histone demethylase; B2RXH2; JMJD2E catalytic domain, FDH-coupled NADH fluorescence (FDH is formaldehyde dehydrogenase); Potency, µM (highest dose often 57.1 µM), for inactives: at the top dose activity change, negative = inhibition, usual class: inhibitors; 1.6% of 230,000 active; AID 2147; active = well fitted inhibition curve with a large enough effect, not every such curve was filed as active; inconclusive = small, poorly fitted or top-dose-only effect, or another doubt; inactive = no such curve, though single readings can be large or run the other way;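 also: potency is read from the fitted curve at half-maximal effect; 0% = wells with enzyme and -100% = buffer wells without enzyme; nearly all actives have a fitted effect of over 50% in size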
Target sequence (B2RXH2 1-337 limits assumed): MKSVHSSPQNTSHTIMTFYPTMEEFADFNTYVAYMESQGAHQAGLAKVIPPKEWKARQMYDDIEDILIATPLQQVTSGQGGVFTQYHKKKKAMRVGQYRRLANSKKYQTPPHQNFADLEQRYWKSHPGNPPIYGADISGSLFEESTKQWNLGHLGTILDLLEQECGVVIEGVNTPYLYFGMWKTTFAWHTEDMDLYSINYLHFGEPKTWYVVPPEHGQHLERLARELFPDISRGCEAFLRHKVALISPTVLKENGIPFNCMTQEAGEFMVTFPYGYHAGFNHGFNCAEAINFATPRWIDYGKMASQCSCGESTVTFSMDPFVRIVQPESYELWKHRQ
BAZ2B inh: inhibitors of human BAZ2B bromodomain. Q9UIF8. AlphaScreen BAZ2B-H3K14Ac peptide displacement. Potency, µM (series often up to 114 µM), for the others: top-dose activity change, negative = inhibition, actives largely listed as inhibitors. 4.4% of 360,000 active; also: potency is read from the fitted curve at half-maximal effect; % is scaled to controls: 0 for no effect and ±100 for the full control effect; nearly all actives have a fitted effect of over 60% in size
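BAZ2B (50 nM) with biotin-H3(5-23)K14Ac peptide (50 nM) in PBS pH 7.4, 0.01% Tween-20, preformed 30 min, then compound 30 min at room temperature; top concentration 110uM. AlphaScreen streptavidin donor/nickel chelate acceptor beads (10 ug/mL final), 20 min dark, signal read.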
PI5P4Ka inh: PI5P4K alpha (human) kinase inhibition. P48426. PI5P4Kalpha enzyme, ADP-Glo luminescence, 60 min; hits give low values. max response, %. 1.2% of 330,000 active; active = max response of -50% or lower; inconclusive = between -30% and -50%; inactive = -30% or higher; also: value at the top dose of about 77 µM; % is scaled to controls: 0 for no effect and ±100 for the full control effect
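Reactions run in 0.038 M HEPES pH 7.4, 0.28 mM EGTA, 0.1% CHAPS and 5% DMSO, with PI5P4Kalpha, substrate, compound and 5 microM ATP final, one hour at room temperature. Readout is ADP-Glo luminescence.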
L3MBTL1 inh-1: L3MBTL1 (human) inhibition. Q9Y468. AlphaScreen L3MBTL1–H3K9me1 peptide binding. 0.66% of 230,000 active. Potency, µM (series often up to 57.1 µM), without a hit: at the highest dose activity, negative = inhibition, most hits filed as inhibitors; also: potency is read from the fitted curve at half-maximal effect; % is scaled to controls: 0 for no effect and ±100 for the full control effect; nearly all actives have a fitted effect of over 60% in size
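First, the protein-peptide complex forms for 30 min at room temperature (L3MBTL1 50 nM, biotinylated H3K9me1 peptide 75 nM). Next, compounds are pin-transferred and incubated 30 min. Finally, AlphaScreen beads are added and read after 30 min.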
JMJD2A Tudor inh: inhibitors of human JMJD2A Tudor domain; O75164; Potency, µM (doses to about 114 µM), inactives show at the highest dose activity change, negative = inhibition, usual class: inhibitors; 4.4% of 390,000 active; AlphaScreen JMJD2A-Tudor / H3K4me3 peptide binding; AID 504339; also: potency is read from the fitted curve at half-maximal effect; % is scaled to controls: 0 for no effect and ±100 for the full control effect; nearly all actives have a fitted effect of over 50% in size
L3MBTL1 inh-2: validation of human L3MBTL1 methyl-lysine binding inhibitors; L3MBTL1 methyl-lysine binding inhibition, biochemical qHTS; shares compounds with L3MBTL1 inh-1; 91% of 500 active; Potency, µM, hits mostly inhibitors; also: potency is read from the fitted curve at half-maximal effect; nearly all actives have a fitted effect of over 70% in size
L3MBTL1 ctr: interferes with AlphaScreen signal in L3MBTL1 counterscreen; 500 tested, under 10 active; AID 602224; AlphaScreen counterscreen, signal inhibition; Potency, µM (titrated, usually from 57.1 µM), inactives show at the highest dose activity change, negative = inhibition, usual class: inhibitors; shares compounds with L3MBTL1 inh-1; also: potency is read from the fitted curve at half-maximal effect; 0% is about no effect
Starred values were filed as active, the others as inactive; ? = inconclusive; . = no result given; [ ] = dose if it differs, or a comment. Unless noted, calls follow the shape of the dose curve; as a rule, active = well fitted curve in the direction sought with a large enough effect; inconclusive = small, poorly fitted or top-dose-only effect, or another doubt; inactive = no such curve, though single readings can be large; an effect the other way counts as inactive or inconclusive.

SMILES	HP1b chromo inh	JMJD2E inh	BAZ2B inh	PI5P4Ka inh	L3MBTL1 inh-1	JMJD2A Tudor inh	L3MBTL1 inh-2	L3MBTL1 ctr
Cc1ccc(NC(=O)CN2C(=O)N/C(=C\c3cccn3-c3cccc(C(=O)O)c3)C2=O)cc1	71µM*	-17%	10µM*	-76*	10µM*	22µM*	2.1*	6%
OC(c1ccccn1)(c1ccccn1)c1ccccn1	37%	-5%	22µM*	-2	16µM*	56µM*	21*	-5%
Cc1[nH]c2ccc(C(=O)NCCc3ccccc3Cl)cc2c1C	-6%	.	?	.	.	-34%	.	.
Oc1ccc(C2Oc3cc(O)cc(O)c3CC2O)cc1 (centres undefined)	.	-9%	.	.	.	.	.	.
COC(=O)Cn1c(C)c(/C=C/c2cc[n+](C)cc2)c2ccccc21	?	.	?	-3	0%	?	.	.
COc1cc(/C=C2\CCc3c2nc2ccccc2c3C(=O)O)cc(OC)c1OC	-26%	?	45µM*	-62*	4µM*	89µM*	1.5*	0%
Oc1c(Br)cc(Br)cc1CNc1cccc2cccnc12	-16%	.	?	-27	35µM*	?	?	-17%
O=C(C1CCCN(S(=O)(=O)c2ccccc2)C1)N1CCCCC1 (centres undefined)	30%	.	-2%	2	.	-14%	.	.
COC(=O)Cc1cc(=O)n(-c2nc3ccccc3[nH]2)[nH]1	27%	?	7.9µM*	.	13µM*	18µM*	6.7*	?
Cc1ccccc1CNC(=O)c1c(C)oc2c1C1=NCCN1C=N2	34%	.	-6%	.	.	-2%	.	.
COc1ccc(Cc2nnc(NC(=O)Cc3cccs3)s2)cc1OC	?	-1%	28µM*	-92*	6.3µM*	-35%[57.1 µM]	11*	-7%
O=C(COC(=O)C12CC3CC(CC(C3)C1)C2)Nc1ccccc1F	90%	-1%	11%	2	11%	23%	.	.
CC(C)(C)c1ccc(-c2n[nH]c(=S)n2-c2ccccc2)cc1	49%	.	12%	2	9%	-20%	.	.
COC(=O)\C(C(C)=O)=C(/C=C/C=C/C=C/N(C)C)N(C)C	?	22µM*	18µM*	1	7.1µM*	11µM*	3*	?
Cc1nnc(N2C(=O)c3oc4ccccc4c(=O)c3C2c2ccco2)s1 (centres undefined)	25%	-2%	-13%	-17	22µM*	-30%	?	8%
Cc1ccc(OCC(=O)NN=C2C3CC4CC(C3)CC2C4)cc1	13%	.	9%	9	0%	-10%	.	.
COCCCN(C(=S)Nc1c(C)cc(C)cc1C)C(C)c1ccccn1 (centres undefined)	6%	5%	-25%	1	4%	-7%	.	.
O=C(COC(=O)C1CCN(S(=O)(=O)c2cccs2)CC1)c1cc2ccccc2o1	47%	-17%	-9%	2	32µM*	-5%	?	-1%
COc1ccccc1NC1CCCCC1NS(=O)(=O)c1ccc(C)cc1 (centres undefined)	-3%	.	-2%	2	.	?	.	.
COCCCN=C1NN=C(c2cc(C)n(-c3ccccc3)c2C)CS1	-7%	-5%	?	5	-11%	-36%	.	.
Cc1ccc(-c2cc(-c3ccco3)c(C#N)c(=O)[nH]2)cc1	17%	?	50µM*	-17	28µM*	79µM*	21*	-1%
COCCCNC(=O)/C(C#N)=C/c1ccc(OCC(=O)O)c(OC)c1	?	?	20µM*	?	3.5µM*	50µM*	2.1*	?
COc1ccc(OC)c(N2C(=O)[C@@H]3C(c4ccccc4Cl)=NO[C@@H]3C2=O)c1	18µM*	-14%	32µM*	-66*	3.5µM*	?	3*	-2%
COc1ccccc1CNC(=O)CSc1ncc2c(n1)-c1cc(Cl)ccc1N(Cc1ccccc1)S2(=O)=O	39%	.	-3%	.	.	-1%	.	.

Compound activity: PubChem BioAssay, National Center for Advancing Translational Sciences (NCATS)
